The results in this text go back to PubChem BioAssay (NCATS).

In assay [1] the target is Cytochrome P450 3A4 (Homo sapiens) (UniProt P08684). The assay is described as follows: qHTS Assay for Inhibitors and Substrates of Cytochrome P450 3A4 (AID 884). Further: nearly all actives have a fitted effect of over 50% in size. Further: potency means the concentration at half of the fitted maximal effect. On activity change, negative = inhibition: on the % scale 0 is the no-effect control and ±100 the full control effect. In a few lines:
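Luminescent readout of luciferin produced by CYP3A4 (20 nM) dealkylation of Luciferin-PPXE, 25 uM (its KM). NADPH-driven reaction ran 60 min at RT after 10 min compound preincubation; data scaled to 57 uM ketoconazole as 100% inhibition.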

The target is the same in assay [2]. In words: qHTS Assay for Activators of Cytochrome P450 3A4 (AID 885). Further: nearly all actives have a fitted effect of over 65% in size. In a few lines:
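Activators are scored by enhanced luminescence from CYP3A4 conversion of luciferin-PPXE (25uM, equal to KM) to luciferin, after 60 min at RT with an NADPH-regenerating system.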
(In qHTS, concentration-response curves come from the screen itself.)

Assay [3] in a line: Confirmation and Secondary Assay for Modulators of Hemoglobin Beta Chain Splicing at IVS2 654 locus (AID 910).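 Further: HeLa cells stably carrying EGFP split by mutant beta-globin IVS2-654 intron; % of control where 0% means no effect.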 In a few lines:
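HeLa cells stably expressing EGFP interrupted by β-globin IVS2-654 intron, seeded overnight in Opti-MEM/2% FCS, then treated 2 days at 37 °C. Restored splicing read as total peak GFP intensity per well by laser scanning cytometry (488 nm excitation, 500–520 nm emission); 500 nM antisense PNA as control.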

A short description of assay [4]: Confirmation and Secondary Assay for Modulators of Hemoglobin Beta Chain Splicing at IVS2 705 locus (AID 930).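 Further: HeLa cells stably expressing the EGFP-705 splicing reporter; GFP fluorescence per well restored by corrected splicing of the IVS2-705 intron in EGFP; % of control where 0% means no effect.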 In a few lines: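 First, HeLa EGFP-705 cells are seeded at 500/well in Optimem with 2% FCS and left overnight. Next, compound or DMSO is added for 2 days. Finally wells are laser-scanned and total peak GFP intensity scored.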
Assay [5] in a line: qHTS Assay for Lipid Storage Modulators (AID 1519; calls by dose curve; on activity change, negative = inhibition: on the % scale 0 is the no-effect control and ±100 the full control effect). Particulars: Drosophila S3 cells, BODIPY lipid droplet/cell ratio, laser cytometry, cells loaded with oleic acid; for activity change, negative = inhibition: at 57.5 µM (top of the series). In a few lines:
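Cells seeded at 5,000 per well were treated with compounds over a concentration series and loaded with oleic acid (400 uM, as added). Lipid droplet fluorescence (488 nm excitation, 500-530 nm channel) was read by laser-scanning cytometry and normalized to 20 uM Triacsin C.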

Assay [6] addresses DNA dC->dU-editing enzyme APOBEC-3G (Homo sapiens) (UniProt Q9HC16). In words: qHTS for inhibitors of Vif-A3G interactions: Validation (AID 588379). Further: 0% is about no effect. In a few lines:
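Yellow fluorescence (Ex 488, Em 500-530) of Vif-coexpressing HeLa A3G-eYFP cells, scanned by Acumen cytometer, reports blocked A3G degradation. Cells plated at 700/well overnight at 37 deg C before compound addition, then a further overnight compound incubation at 37 deg C.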

The target of assay [7] is Ubiquitin carboxyl-terminal hydrolase 1 (Homo sapiens) (UniProt O94782). The assay is described as follows: Inhibitors of USP1/UAF1: Pilot qHTS (AID 504865).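 Further: rhodamine fluorescence freed from ubiquitin-rhodamine substrate followed over time; top concentration of the series differs between compounds; on the % scale 0 is the no-effect control and ±100 the full control effect; nearly all actives have a fitted effect of over 35% in size.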 In a few lines: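 1nM USP1/UAF1 + cpd, 15 min RT; start w/ Ub-Rho 150nM final; kinetic FL 480/540 nm, 6 reads q60 s. Buffer 50mM HEPES pH 7.8, 0.5mM EDTA, 1mM TCEP, 0.01% Tween-20, 0.1 mg/ml BSA.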
Ubiquitin carboxyl-terminal hydrolase 1 (Homo sapiens), sequence (O94782 whole entry, looked up): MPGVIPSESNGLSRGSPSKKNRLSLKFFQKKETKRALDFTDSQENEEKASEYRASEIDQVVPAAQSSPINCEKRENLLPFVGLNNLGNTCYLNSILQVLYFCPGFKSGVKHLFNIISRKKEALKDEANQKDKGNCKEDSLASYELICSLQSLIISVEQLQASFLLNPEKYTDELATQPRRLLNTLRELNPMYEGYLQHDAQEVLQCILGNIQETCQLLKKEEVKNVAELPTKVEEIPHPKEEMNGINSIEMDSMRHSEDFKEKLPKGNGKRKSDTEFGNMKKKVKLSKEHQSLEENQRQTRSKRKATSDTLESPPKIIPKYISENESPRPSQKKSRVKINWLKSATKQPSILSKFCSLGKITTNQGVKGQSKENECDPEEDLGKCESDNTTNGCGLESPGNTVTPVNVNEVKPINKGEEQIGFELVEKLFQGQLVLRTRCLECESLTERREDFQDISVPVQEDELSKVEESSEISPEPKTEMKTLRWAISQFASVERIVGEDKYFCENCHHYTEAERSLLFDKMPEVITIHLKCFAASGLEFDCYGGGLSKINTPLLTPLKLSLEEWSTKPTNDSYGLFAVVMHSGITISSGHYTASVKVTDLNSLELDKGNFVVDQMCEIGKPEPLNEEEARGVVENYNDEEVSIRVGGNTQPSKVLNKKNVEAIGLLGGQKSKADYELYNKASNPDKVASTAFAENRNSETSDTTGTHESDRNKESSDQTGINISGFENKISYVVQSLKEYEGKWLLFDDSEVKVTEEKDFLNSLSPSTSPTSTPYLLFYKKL
[8] abbreviates: measured here: cell count channel max response.
The mark [9] stands for this setting: measured here: lipid channel max response.

The structures appear in SMILES notation. Results filed as inconclusive are left out. The source made the active and inactive calls. Unless noted, the call rests on the fitted dose curve; in most records, active means well fitted curve in the direction sought with a large enough effect; inconclusive means small, poorly fitted or top-dose-only effect, or another doubt; inactive means no such curve, though single readings can be large; an effect the other way counts as inactive or inconclusive.

Cytochrome P450 3A4 (Homo sapiens), sequence (P08684 whole entry, looked up): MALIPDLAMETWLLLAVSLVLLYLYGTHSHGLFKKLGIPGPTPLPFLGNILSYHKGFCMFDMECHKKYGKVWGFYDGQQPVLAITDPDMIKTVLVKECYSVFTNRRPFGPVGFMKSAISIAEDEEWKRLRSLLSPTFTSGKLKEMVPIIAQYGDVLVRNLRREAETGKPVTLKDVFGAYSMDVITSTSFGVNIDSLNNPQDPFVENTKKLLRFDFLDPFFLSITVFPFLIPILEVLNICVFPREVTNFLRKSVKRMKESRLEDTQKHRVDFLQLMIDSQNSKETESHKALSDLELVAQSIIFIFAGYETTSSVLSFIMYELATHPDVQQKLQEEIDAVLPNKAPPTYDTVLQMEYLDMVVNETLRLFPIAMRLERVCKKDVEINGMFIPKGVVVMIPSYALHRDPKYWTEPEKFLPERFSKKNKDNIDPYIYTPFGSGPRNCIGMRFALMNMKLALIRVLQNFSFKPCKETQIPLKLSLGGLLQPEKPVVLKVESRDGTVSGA
DNA dC->dU-editing enzyme APOBEC-3G (Homo sapiens), sequence (Q9HC16 whole entry, looked up): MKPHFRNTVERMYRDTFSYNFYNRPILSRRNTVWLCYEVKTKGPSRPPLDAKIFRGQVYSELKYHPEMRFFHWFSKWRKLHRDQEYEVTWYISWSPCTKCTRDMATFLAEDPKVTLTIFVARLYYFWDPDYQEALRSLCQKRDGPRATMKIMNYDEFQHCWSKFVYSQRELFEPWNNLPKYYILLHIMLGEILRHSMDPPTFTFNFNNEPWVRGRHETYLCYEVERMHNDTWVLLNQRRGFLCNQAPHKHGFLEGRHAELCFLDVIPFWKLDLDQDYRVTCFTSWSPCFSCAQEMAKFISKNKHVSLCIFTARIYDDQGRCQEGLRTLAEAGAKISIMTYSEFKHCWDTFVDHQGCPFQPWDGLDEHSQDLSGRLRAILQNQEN

Take `Cc1[nH]c2ccccc2c1CN(C)C`: the Potency in assay [1] was 12.6 µM (active). The Potency entry in assay [2], in assay [3] and in assay [4] was “inactive” each time. Moreover, in assay [5], the activity change, negative = inhibition is 11.5% (inactive). For the same compound, the max response in assay [5] (setting [8]) is 9.14%; in assay [5] (setting [9]), 21.3%.

On to `CC1=CCCC2C1(C)CCC(C)C2(C)CC/C(C)=C/C[n+]1cn(C)c2c(N)ncnc21` (configuration not stated), for which, in assay [1], the Potency was 31.6 µM (active). Besides, the Potency entry in assay [2], in assay [3] and in assay [4] was “inactive” each time. Besides, the activity change, negative = inhibition in assay [5] is 6.88% (inactive). The max response in assay [5] (setting [8]) amounted to 2.19%; in assay [5] (setting [9]) it was 13.1%.

`OC[C@@H]1CCCN2CCCC[C@@H]12`: the Potency result in assay [1] was “inactive”. Also, in assay [5], the activity change, negative = inhibition was -9.64% (inactive). Besides, the max response in assay [5] (setting [8]) was -24.5%; in assay [5] (setting [9]) it was -31.5%. Further, in assay [6], the compound was classed as inactive.

As for `CC1(C)C(=O)C=C[C@@]2(C)C1CC(O)[C@]1(C)C2CC[C@@]2(C)C(c3ccoc3)OC(=O)C3O[C@]312` (some centres not stated), the Potency in assay [1] is 3.98 µM (active). The Potency result in assay [2], in assay [3] and in assay [4] was “inactive” throughout. Moreover, the activity change, negative = inhibition in assay [5] is -4.48% (inactive). The max response in assay [5] (setting [8]) is 13.8%; in assay [5] (setting [9]), 11.5%.

Consider `CC(C)(C#N)O[C@H]1OC(CO)C(O)C(O)C1O` (some centres not stated), for which the Potency entry in assay [3], in assay [4] and in assay [7] was “inactive” each time. Moreover, the activity change, negative = inhibition in assay [5] was 4.98% (inactive). Besides, the figures for the max response in assay [5] (setting [8]) and in assay [5] (setting [9]) were 13.6% and 22.9%, respectively.
